Laboratory results published in the OligoGym collection.

biological target: PION; test: pooled miR-30 sensor sort-seq; sequence = guide strand; settings: shRNA
Also: reference of the scale not given here.

| Sequence | sensor-assay potency score (higher = more potent) |
| --- | --- |
| TTTTCTTCTTTTCTACACCCTG | -0.629 |
| TTTCTTCTTTTCTACACCCTGT | 0.0243 |
| TATAGTTCTGAAGCAGTCGCGT | -0.318 |
| TAGACTGAACTAAACTTGCAGC | -0.224 |
| TTGAACATTAAGTAGGTGGAAG | -0.626 |
| TAACATACACACAAACTTCCTG | 0.883 |
| AACATACACACAAACTTCCTGT | 0.437 |
| TTCTTTAGTAGACTGAACTAAA | -0.809 |
| TTTTCTAAAACATCTGCGCCGC | -0.387 |

biological target: PIP5K1B; test: as above; settings: shRNA

| Sequence | sensor-assay potency score (higher = more potent) |
| --- | --- |
| TTTGAATAGAGTGTAGGCCTGT | 0.71 |
| TTGACATCTTGAAAACTCTTAA | -0.776 |
| TTGCATACAATACAGTCCGTAA | -1.09 |
| TTGGTCTATGAACAGAAACAGT | -1.55 |
| TTAAATTCATGTAATAGCCTGG | 0.247 |
| TTGAGGACACAATCTCCTGTGA | -0.569 |
| TCTAACTTCTTCATTAACCTAT | 0.135 |
| TAATCCATGATCTTGAAGCTTT | -0.406 |
| TTGAACTGGAAGGTAACCCTTT | 0.268 |
| TTGCAGGAAATCTAAGTCCTTA | -0.188 |
| TTCGCTTATACGTTGAGCCTTT | 0.43 |

biological target: PIP5KL1; test: as above; settings: shRNA

| Sequence | sensor-assay potency score (higher = more potent) |
| --- | --- |
| TAATCCAGCACGTTGAGCTCCC | -0.232 |
| TGTCTTCCACAGGTGCTCCAGC | -0.631 |
| TATCCAGTTCCATCTGGCGGAG | -1.65 |
| TACCTCTCGGAGATGCGGCCGG | -0.502 |
| TTGAGCTCCCGGAGGAAGGTGG | -0.608 |
| TTGATGTCATACCTCTCGGAGA | -1.04 |
| TATCAGGAGGCTGTAATCCAGC | -1.11 |
| TTTGGGCTCTCGACTCTTCCGG | -0.891 |
| TTGGGCTCTCGACTCTTCCGGG | -0.549 |
| TTGCGGAGCCCGTAGACTGTGG | -1.6 |
| TAGCGCAGTGTCTTCCACAGGT | 0.0204 |
| TTTGATGTCATACCTCTCGGAG | -0.872 |

biological target: PITPNM3; test: as above; settings: shRNA

| Sequence | sensor-assay potency score (higher = more potent) |
| --- | --- |
| TTTGCTGAGACGCTTGCTGCTG | -0.757 |
| TATGTGATGCGACCACTGCTGT | -0.671 |
| TCTTCGTGGATCTCGATGCTTC | -0.715 |
| TTTGATGAAGCACTCCTGCATG | -0.502 |
| TTCCTCGCTGTCTTCGTGGATC | -1.05 |
| TTGCGCAGGATCATGCGCGAGT | -0.913 |
| TTACGAAGCCACTTCTCCCGGG | -0.085 |
| TTCAGCAGCAATCACATCATTG | -1.64 |
